Results on seven targets are retold here after the supplement of paper PMC10849652.

About 7,900 targets were measured; listed, in parts, are those with a hit and a random draw of the rest. About 0.6% of all pairs of compound and target were hits. Values without a mark were called inactive.

Experiment in all cases: log2 fold change, soluble protein after heating vs DMSO (PISA); higher = thermal stabilisation; K562 cells, 10 uM, 30 min; active = over 0.2 and 3.5 SD of the protein, either way, in both replicates (recomputed)
Compound in one assay: Cc1ccc(NC(=O)c2ccc(CN3CC[C@H](N(C)C)C3)c(C(F)(F)F)c2)cc1Nc1nccc(-c2cncnc2)n1 [bafetinib]
In short, it runs like this: (§1)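 Soluble protein was quantified by TMTpro 16plex LC-MS/MS after channel sums were equalised. It was obtained as the supernatant after 21,000xg for 90 min from pooled aliquots of K562 cells (2×10^6 cells/mL, 10 μM compound, 30 min) heated for 3 min across 48°C-58°C and extracted in PBS with 0.5% NP-40 at 4°C. Thermal stability values are relative to control samples and come from duplicates. They are given as log2 fold changes.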

Compound in assay [1]: Cc1cccc(CC(=O)N2CCc3c2ccc(-c2cn(C)c4ncnc(N)c24)c3F)n1
In short, it runs like this:
as §1

Compound in a further assay: Cc1cn(-c2cc(NC(=O)c3ccc(C)c(Nc4nccc(-c5cccnc5)n4)c3)cc(C(F)(F)F)c2)cn1 [nilotinib]
In short, it runs like this:
as §1

Compound in assay [2]: Cc1nc(Nc2n[nH]c3c2CN(C(=O)N[C@H](CN(C)C)c2ccccc2)C3(C)C)c2sccc2n1
In short, it runs like this: as §1

Compound in the next assay: Cc1nc(Nc2ncc(C(=O)Nc3c(C)cccc3Cl)s2)cc(N2CCN(CCO)CC2)n1 [dasatinib]
In short, it runs like this:
as §1

Compound in assay [3]: Cc1ncc(-c2ccnc(Nc3ccc(S(C)(=O)=O)cc3)n2)n1C(C)C
In short, it runs like this: as §1

Compound in assay [4]: Cn1cc(-c2ccc3c(c2)CCN3C(=O)Cc2cccc(C(F)(F)F)c2)c2c(N)ncnc21
In short, it runs like this:
as §1

Compound in assay [5]: Cn1cc(-c2ccc3nnc(C(F)(F)c4ccc5ncccc5c4)n3n2)cn1
In short, it runs like this: as §1

Compound in the next assay: Cn1cncc1[C@@](N)(c1ccc(Cl)cc1)c1ccc2c(c1)c(-c1cccc(Cl)c1)cc(=O)n2C [tipifarnib]
In short, it runs like this: as §1

Compound in a further assay: FC(F)(F)c1ccc(/C=C/c2nc(COc3ccc(CCCCn4ccnn4)cc3)co2)cc1 [mubritinib]
In short, it runs like this:
as §1

Compound in assay [6]: NC(=O)Nc1cc(-c2cccc(F)c2)sc1C(=O)N[C@H]1CCCNC1
In short, it runs like this: as §1

Compound in assay [7]: NC(=O)c1cnc(N[C@@H]2CCCC[C@@H]2N)nc1Nc1cccc(-n2nccn2)c1
In short, it runs like this:
as §1

Compound in assay [8]: NC1(c2ccc(-c3nc4ccn5c(=O)[nH]nc5c4cc3-c3ccccc3)cc2)CCC1
In short, it runs like this: as §1

Compound in assay [9]: NCC(=O)Nc1ccc(-n2nc(C(F)(F)F)cc2-c2ccc3c(ccc4ccccc43)c2)cc1
In short, it runs like this:
as §1

Compound in the next assay: Nc1ccccc1NC(=O)c1ccc(CNC(=O)OCc2cccnc2)cc1 [entinostat]
In short, it runs like this:
as §1

Compound in a further assay: O=C(CCCCCCC(=O)Nc1ccccc1)NO [vorinostat]
In short, it runs like this:
as §1

Compound in a further assay: O=C(CCCCCCNC(=O)c1cnc(N(c2ccccc2)c2ccccc2Cl)nc1)NO [citarinostat]
In short, it runs like this: as §1

Compound in a further assay: O=C(O)c1ccc2c(c1)nc(Nc1cccc(Cl)c1)c1ccncc12 [silmitasertib]
In short, it runs like this: as §1

Compound in assay [10]: O=C1NC(=O)C(c2cnc3ccccn23)=C1c1cn2c3c(cc(F)cc13)CN(C(=O)N1CCCCC1)CC2
In short, it runs like this: as §1

Compound in assay [11]: c1cc(OCCN2CCCCC2)cc(-c2n[nH]c3ccc(-c4nnc[nH]4)cc23)c1
In short, it runs like this: as §1

Sequence of UniProt Q86TU7 (Q86TU7 whole entry, looked up): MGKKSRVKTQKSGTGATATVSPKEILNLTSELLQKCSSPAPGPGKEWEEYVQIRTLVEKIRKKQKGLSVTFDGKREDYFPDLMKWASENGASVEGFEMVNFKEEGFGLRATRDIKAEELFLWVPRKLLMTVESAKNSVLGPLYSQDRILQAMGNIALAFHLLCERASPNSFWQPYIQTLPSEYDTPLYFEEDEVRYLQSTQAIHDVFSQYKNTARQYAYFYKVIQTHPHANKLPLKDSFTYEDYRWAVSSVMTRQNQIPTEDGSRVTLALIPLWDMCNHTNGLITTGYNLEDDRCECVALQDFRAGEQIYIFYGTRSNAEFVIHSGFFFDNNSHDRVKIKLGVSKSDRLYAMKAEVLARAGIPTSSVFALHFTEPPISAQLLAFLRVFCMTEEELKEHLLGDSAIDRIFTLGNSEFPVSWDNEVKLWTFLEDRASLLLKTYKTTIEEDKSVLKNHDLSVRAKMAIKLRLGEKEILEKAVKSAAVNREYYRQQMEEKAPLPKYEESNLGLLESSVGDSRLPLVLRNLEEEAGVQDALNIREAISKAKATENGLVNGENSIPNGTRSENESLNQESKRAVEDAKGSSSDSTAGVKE
Sequence of UniProt Q9Y6Y8 (Q9Y6Y8 whole entry, looked up): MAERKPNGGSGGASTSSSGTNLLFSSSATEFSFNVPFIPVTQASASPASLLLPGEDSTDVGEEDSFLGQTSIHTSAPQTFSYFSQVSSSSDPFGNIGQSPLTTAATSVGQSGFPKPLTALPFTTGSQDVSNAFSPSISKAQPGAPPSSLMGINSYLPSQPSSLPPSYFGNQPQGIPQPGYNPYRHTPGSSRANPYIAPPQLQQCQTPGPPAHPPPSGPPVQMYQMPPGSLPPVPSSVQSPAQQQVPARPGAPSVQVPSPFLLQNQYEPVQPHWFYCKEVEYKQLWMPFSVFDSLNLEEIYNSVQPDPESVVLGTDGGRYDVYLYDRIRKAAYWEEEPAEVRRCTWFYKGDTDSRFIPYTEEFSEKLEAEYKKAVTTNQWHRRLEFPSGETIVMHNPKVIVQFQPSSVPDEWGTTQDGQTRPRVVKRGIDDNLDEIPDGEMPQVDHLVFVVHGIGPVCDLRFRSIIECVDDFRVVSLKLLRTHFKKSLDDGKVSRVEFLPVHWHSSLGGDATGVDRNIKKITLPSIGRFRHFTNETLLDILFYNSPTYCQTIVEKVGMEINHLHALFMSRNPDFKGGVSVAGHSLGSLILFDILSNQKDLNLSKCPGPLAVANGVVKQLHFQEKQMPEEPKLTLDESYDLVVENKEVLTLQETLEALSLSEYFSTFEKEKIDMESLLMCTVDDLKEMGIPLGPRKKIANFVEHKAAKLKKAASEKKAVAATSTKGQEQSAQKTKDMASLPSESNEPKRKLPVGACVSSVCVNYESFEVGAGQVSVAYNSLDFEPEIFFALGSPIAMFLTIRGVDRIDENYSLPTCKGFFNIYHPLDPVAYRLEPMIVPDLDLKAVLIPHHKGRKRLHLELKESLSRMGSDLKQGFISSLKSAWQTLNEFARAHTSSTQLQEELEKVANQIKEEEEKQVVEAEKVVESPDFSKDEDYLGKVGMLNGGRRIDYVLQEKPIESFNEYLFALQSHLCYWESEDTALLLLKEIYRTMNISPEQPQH
Sequence of UniProt Q15287 (Q15287 whole entry, looked up): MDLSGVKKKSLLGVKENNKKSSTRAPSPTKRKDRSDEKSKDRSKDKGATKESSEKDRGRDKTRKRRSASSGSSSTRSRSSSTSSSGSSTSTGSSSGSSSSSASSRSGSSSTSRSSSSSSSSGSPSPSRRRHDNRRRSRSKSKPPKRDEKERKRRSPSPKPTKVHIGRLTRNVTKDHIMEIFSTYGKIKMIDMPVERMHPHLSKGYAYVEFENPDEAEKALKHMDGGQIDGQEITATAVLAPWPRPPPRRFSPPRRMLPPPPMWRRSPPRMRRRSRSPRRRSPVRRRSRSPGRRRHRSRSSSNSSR
Sequence of UniProt Q14151 (Q14151 whole entry, looked up): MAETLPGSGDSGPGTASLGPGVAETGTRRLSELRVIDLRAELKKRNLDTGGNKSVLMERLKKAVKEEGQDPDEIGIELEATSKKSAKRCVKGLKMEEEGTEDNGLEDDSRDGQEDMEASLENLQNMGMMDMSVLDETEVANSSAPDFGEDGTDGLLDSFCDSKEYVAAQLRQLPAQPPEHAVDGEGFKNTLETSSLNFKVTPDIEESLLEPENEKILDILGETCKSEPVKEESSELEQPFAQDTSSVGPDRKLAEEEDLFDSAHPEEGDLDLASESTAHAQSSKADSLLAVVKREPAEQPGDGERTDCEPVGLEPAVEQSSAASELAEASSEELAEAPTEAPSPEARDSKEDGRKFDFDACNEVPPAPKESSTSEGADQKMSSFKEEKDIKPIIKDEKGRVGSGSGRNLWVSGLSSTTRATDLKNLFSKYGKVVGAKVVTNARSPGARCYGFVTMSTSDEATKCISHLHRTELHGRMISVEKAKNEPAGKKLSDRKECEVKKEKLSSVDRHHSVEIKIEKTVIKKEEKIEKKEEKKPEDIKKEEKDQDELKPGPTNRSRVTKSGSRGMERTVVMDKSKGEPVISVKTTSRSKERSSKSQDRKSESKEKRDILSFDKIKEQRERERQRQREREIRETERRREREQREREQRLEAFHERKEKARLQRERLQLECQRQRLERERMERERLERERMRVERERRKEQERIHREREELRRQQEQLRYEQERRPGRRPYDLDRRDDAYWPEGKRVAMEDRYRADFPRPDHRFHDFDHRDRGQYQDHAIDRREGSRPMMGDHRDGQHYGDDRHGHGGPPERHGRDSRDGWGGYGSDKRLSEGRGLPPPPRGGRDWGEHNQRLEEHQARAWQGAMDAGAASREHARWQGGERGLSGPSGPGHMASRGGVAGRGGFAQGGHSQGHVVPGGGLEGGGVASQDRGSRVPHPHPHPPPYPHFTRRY
Sequence of UniProt O43665 (O43665 whole entry, looked up): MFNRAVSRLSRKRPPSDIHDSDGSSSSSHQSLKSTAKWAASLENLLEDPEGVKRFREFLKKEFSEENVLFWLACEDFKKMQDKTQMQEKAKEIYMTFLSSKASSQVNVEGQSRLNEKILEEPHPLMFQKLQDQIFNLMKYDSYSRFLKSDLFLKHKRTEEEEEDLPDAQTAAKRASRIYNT
Sequence of UniProt Q92878 (Q92878 whole entry, looked up): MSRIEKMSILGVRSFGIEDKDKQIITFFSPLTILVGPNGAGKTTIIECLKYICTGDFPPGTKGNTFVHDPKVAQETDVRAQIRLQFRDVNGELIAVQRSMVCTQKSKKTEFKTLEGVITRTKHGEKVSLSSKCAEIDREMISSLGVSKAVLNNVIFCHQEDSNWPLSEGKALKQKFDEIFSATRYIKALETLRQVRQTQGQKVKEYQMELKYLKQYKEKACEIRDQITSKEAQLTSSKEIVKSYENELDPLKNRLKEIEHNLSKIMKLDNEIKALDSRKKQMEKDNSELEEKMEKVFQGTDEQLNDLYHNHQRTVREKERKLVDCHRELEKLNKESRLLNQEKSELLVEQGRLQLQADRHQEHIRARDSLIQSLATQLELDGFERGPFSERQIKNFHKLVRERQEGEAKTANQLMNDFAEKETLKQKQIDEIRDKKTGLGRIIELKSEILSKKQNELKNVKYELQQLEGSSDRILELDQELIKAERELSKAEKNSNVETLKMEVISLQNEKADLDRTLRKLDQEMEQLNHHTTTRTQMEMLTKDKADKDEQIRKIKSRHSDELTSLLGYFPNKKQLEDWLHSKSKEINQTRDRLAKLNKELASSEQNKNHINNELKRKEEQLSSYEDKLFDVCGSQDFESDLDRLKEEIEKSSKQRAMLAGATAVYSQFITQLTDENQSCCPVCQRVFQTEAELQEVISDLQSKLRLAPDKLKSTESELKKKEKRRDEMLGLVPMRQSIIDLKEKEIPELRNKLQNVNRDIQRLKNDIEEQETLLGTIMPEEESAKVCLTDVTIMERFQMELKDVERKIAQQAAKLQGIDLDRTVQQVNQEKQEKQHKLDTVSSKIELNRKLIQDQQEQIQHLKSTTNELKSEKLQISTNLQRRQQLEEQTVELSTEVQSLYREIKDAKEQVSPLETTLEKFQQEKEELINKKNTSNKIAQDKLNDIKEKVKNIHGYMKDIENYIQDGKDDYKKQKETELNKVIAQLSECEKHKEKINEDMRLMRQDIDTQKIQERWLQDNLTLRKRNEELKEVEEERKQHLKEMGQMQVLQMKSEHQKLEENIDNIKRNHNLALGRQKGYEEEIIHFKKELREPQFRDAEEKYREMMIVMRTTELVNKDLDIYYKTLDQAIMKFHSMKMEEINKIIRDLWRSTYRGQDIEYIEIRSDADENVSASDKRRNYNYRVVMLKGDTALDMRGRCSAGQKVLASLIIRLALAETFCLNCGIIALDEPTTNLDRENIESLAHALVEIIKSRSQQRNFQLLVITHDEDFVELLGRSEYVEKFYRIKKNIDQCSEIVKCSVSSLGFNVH
Sequence of UniProt O14730 (O14730 whole entry, looked up): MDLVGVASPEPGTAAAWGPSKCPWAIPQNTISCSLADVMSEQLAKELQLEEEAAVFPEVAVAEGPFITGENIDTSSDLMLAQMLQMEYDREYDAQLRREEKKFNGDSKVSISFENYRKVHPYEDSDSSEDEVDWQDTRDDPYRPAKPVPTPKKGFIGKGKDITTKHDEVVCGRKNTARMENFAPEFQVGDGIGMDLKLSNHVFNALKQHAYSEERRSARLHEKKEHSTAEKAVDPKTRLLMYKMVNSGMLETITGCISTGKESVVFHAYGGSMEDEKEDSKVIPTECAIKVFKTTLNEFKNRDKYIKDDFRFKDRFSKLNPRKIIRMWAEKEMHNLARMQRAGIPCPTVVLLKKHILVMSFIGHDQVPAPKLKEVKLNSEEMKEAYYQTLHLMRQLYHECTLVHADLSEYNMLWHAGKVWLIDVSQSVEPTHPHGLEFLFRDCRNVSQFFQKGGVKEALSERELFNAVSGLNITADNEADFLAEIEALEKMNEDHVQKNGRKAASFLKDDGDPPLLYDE

In the case of RIOK3 (UniProt O14730), the log2 fold change with bafetinib was -0.004; in [1], -0.02; in the assay with nilotinib, -0.017; in assay [2], 0.06; with dasatinib, 0.053; in assay [3], -0.01. In addition, the log2 fold change was 0.018 in [4]; -0.005 in assay [5]; 0.002 with tipifarnib; 0.017 with mubritinib; 0.047 in assay [6]; -0.005 in [7]. Moreover, the log2 fold change in assay [8] was -0.061; in [9], 0.015; in the assay with entinostat it was -0.005; with vorinostat, 0.043; in the assay with citarinostat it was 0.036; in the assay with silmitasertib, -0.011. Further, the results for the log2 fold change in assay [10] and in assay [11] were 0.057 and -0.046, respectively.

RNPS1 (UniProt Q15287): the log2 fold change with bafetinib was -0.073; in assay [1], -0.032; in the assay with nilotinib, -0.035; in assay [2], -0.62 (active); with dasatinib, -0.007; in [3], -0.12. In addition, the log2 fold change in [4] is -0.037; in [5], 0.011; with tipifarnib, -0.084; in the assay with mubritinib, 0.003; in assay [6], -0.019; in [7] it was -0.39. Besides, the log2 fold change in assay [8] is 0.097; in [9], 0.031; with entinostat, -0.06; in the assay with vorinostat it was 0.024; in the assay with citarinostat, 0.038; with silmitasertib it was -0.111. Further, the log2 fold change in assay [10] is -0.018; in assay [11] it was -0.146.

With RAD50 isoform 2 (UniProt Q92878), the log2 fold change with bafetinib is -0.015; in assay [1], 0.009; in the assay with nilotinib, -0.039; in [2], -0.112; with dasatinib, -0.089; in assay [3], -0.016. Besides, the log2 fold change was 0.023 in assay [4]; 0.042 in assay [5]; -0.017 with tipifarnib; 0.063 in the assay with mubritinib; -0.011 in assay [6]; -0.042 in [7]. Further, the log2 fold change in assay [8] was -0.057; in assay [9], -0.064; with entinostat, 0.038; with vorinostat, -0.014; in the assay with citarinostat, 0.047; with silmitasertib, -0.008. In addition, the log2 fold change in assay [10] is -0.034; in assay [11] it was 0.009.

Take SAFB2 (UniProt Q14151): the log2 fold change is 0.17 in the assay with bafetinib; -0.018 in assay [1]; -0.016 with nilotinib; 0.117 in assay [2]; 0.183 in the assay with dasatinib; -0.054 in [3]. Besides, the log2 fold change is -0.135 in assay [4]; -0.058 in assay [5]; 0.085 with tipifarnib; -0.077 in the assay with mubritinib; 0.116 in assay [6]; 0.084 in [7]. In addition, the log2 fold change in assay [8] was 0.255; in [9], 0.043; with entinostat, -0.076; in the assay with vorinostat it was -0.016; with citarinostat, -0.098; in the assay with silmitasertib, 0.119. Moreover, the values for the log2 fold change in [10] and in [11] were 0.084 and -0.038, respectively.

On to SETD3 (UniProt Q86TU7), for which the log2 fold change in the assay with bafetinib was -0.015; in [1] it was -0.005; with nilotinib, 0.002; in assay [2] it was -0.009; in the assay with dasatinib it was 0.006; in [3], -0.023. The log2 fold change was 0.033 in assay [4]; 0.031 in assay [5]; 0.029 in the assay with tipifarnib; 0.052 in the assay with mubritinib; -0.007 in assay [6]; -0.019 in assay [7]. In addition, the log2 fold change in assay [8] is -0.045; in assay [9] it was -0.002; with entinostat, -0.02; with vorinostat, -0.035; with citarinostat it was -0.015; with silmitasertib, 0.007. The log2 fold change is -0.022 in assay [10] and 0.031 in [11].

Take SEC23IP (UniProt Q9Y6Y8): the log2 fold change was -0.23 with bafetinib; 0.036 in assay [1]; -0.017 with nilotinib; -0.061 in [2]; -0.143 with dasatinib; -0.026 in assay [3]. The log2 fold change in assay [4] is 0.148; in assay [5] it was 0.009; in the assay with tipifarnib it was -0.057; in the assay with mubritinib it was 0.014; in assay [6], -0.049; in assay [7] it was -0.152. Further, the log2 fold change was -0.221 in assay [8]; -0.033 in assay [9]; 0.049 in the assay with entinostat; 0.065 with vorinostat; 0.055 with citarinostat; -0.03 with silmitasertib. For the same target, the results for the log2 fold change in [10] and in [11] were -0.058 and -0.063, respectively.

RGS10 (UniProt O43665): the log2 fold change with bafetinib is -0.08; in assay [1], 0.032; with nilotinib, -0.057; in assay [2] it was 0.002; in the assay with dasatinib, -0.034; in [3], 0.009. Further, the log2 fold change in [4] was 0.126; in assay [5], -0.031; in the assay with tipifarnib, -0.043; with mubritinib, -0.019; in assay [6] it was 0.077; in [7], 0.068. In addition, the log2 fold change in assay [8] is -0.037; in assay [9], 0.11; with entinostat, 0.038; with vorinostat, 0.054; with citarinostat it was 0.087; with silmitasertib, 0.01. Moreover, the results for the log2 fold change in [10] and in assay [11] were -0.057 and 0.033, respectively.
